# Assay results as given in PubChem BioAssay (NCATS).
# Records with an inconclusive call do not appear. Unmarked numbers belong to inactive results. Calls of active or inactive are those of the source. Calls come from the whole dose curve; as a rule, active = well fitted inhibition curve with a large enough effect; inconclusive = small, poorly fitted or top-dose-only effect; inactive = no such curve, though single readings can be large or run the other way.
# Assay: S16 Schwann cell PMP22 intronic element firefly luciferase assay (AID 624032); note: nearly all actives have a fitted effect of over 30% in size;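 for activity change, negative = inhibition: plate controls were DMSO for no effect and PTC124 positive control mean for full effect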
# Conditions: S16 rat Schwann cells, PMP22 element FLuc, 24 h; series mostly up to 57.5 µM; activity change, negative = inhibition: at the top concentration
# Outline: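 Rat S16 Schwann cells stably carrying firefly luciferase driven by a PMP22 intronic element, in 10% FBS, treated 24 h at 37 C. ONE-Glo luminescence normalized to PTC124 control and DMSO (0%); curves classed by r2, magnitude and activity.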
# Potency is the fitted concentration of half-maximal effect.
Compound,Potency,"activity change, negative = inhibition"
CCCCCCCCCCCC(CC1OC(=O)C1CCCCCC)OC(=O)C(CC(C)C)NC=O (stereo not given),7.21 µM (active),
COc1ccc2c(c1OC)C(=O)OC2[C@H]1c2c(cc3c(c2OC)OCO3)CCN1C (stereo not given in full),,1.77%
COc1cccc2c1C(=O)c1c(O)c3c(c(O)c1C2=O)C[C@@](O)(C(=O)CO)C[C@@H]3O[C@H]1C[C@H](N)[C@H](OC2CCCCO2)[C@H](C)O1 (stereo not given in full),,11.8%
Nc1nc2c(c(=O)[nH]1)N(C=O)[C@H](CNc1ccc(C(=O)N[C@@H](CCC(=O)O)C(=O)O)cc1)CN2,,-7.9% [at 25.7 µM]
OCC(O)C(O)C(O)CO (stereo not given),,-2.31%
